Drawing on PubChem BioAssay (NCI), this text covers growth for 8 molecules.

Among the test systems are DU-145 prostate; K-562 leukemia; MALME-3M melanoma; MDA-MB-231 breast; RXF 393 renal; SF-268 CNS; SF-295 CNS; SF-539 CNS; UACC-257 melanoma; M14 melanoma; HCT-15 colon; HT29 colon; SNB-75 CNS; SNB-19 CNS; U251 CNS; PC-3 prostate; SK-MEL-5 melanoma; UACC-62 melanoma; LOX IMVI melanoma; SK-MEL-28 melanoma.
What all share (test): NCI-60 one-dose screen, 48 h (100 = growth as untreated, 0 = no growth, -100 = all killed)
Holding throughout (conditions): 10 µM unless noted

About 83,000 compounds went through this panel and 20% of them were active in at least one assay; those are over-represented in the sample as a whole.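 How to read the values: 0–100, growth inhibition (40 = 60% inhibited); 0, no net growth; -100 to 0, cell death (-40 = 40% of starting cells died; -100 = all dead).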 Unmarked numbers belong to inactive results. Activity calls are given as the source filed them. Rule for the calls: active = growth percent below 10; inactive = the rest.

Regarding `COc1ccc(C2=CN3CC=CC3CC2=O)cc1` (stereo not drawn), the growth with DU-145 prostate was 98.9%; in the assay with K-562 leukemia it was 98.4%; in the assay on MALME-3M melanoma, 81.6%; in the assay on MDA-MB-231 breast, 105%; with RXF 393 renal, 110%; in the assay with SF-268 CNS, 98.2%. In addition, the growth with SF-295 CNS was 93.3%; with SF-539 CNS it was 95%; with UACC-257 melanoma, 92.9%; with M14 melanoma, 106%; in the assay on HCT-15 colon, 95.2%; in the assay with HT29 colon, 90.5%. Further, the growth was 90.9% in the assay on SNB-75 CNS; 105% in the assay on SNB-19 CNS; 94.5% in the assay with U251 CNS; 92.1% with PC-3 prostate; 100% in the assay on SK-MEL-5 melanoma; 105% in the assay with UACC-62 melanoma. Also, the growth in the assay on LOX IMVI melanoma was 104%; in the assay on SK-MEL-28 melanoma, 102%.
`COc1ccc(/C=C/C(=O)c2cc3c(N)c(C(=O)Nc4cccc(Cl)c4C)sc3nc2C)cc1`: the growth in the assay on DU-145 prostate is 7.29% (active); with K-562 leukemia it was 13%; with MALME-3M melanoma, 45.8%; in the assay on MDA-MB-231 breast, -12.3% (active); in the assay on RXF 393 renal it was -17.3% (active); in the assay with SF-268 CNS, 11.7%. Besides, the growth in the assay with SF-295 CNS is 13.1%; in the assay on SF-539 CNS, -40.6% (active); in the assay with UACC-257 melanoma it was 63%; in the assay with M14 melanoma, -6.38% (active); in the assay with HCT-15 colon, 5.62% (active); with HT29 colon it was -2.08% (active). In addition, the growth with SNB-75 CNS is 21.3%; in the assay with SNB-19 CNS it was 5.32% (active); with U251 CNS it was -20% (active); in the assay on PC-3 prostate, 22.7%; in the assay on SK-MEL-5 melanoma it was -28.9% (active); in the assay on UACC-62 melanoma, 26.9%. Further, the growth was -44.6% (active) in the assay on LOX IMVI melanoma and 43.7% with SK-MEL-28 melanoma.
Turning to `Cc1ccnc(Nc2ccc([N+](=O)[O-])c(NCCN3CCOCC3)n2)c1`, the growth is 10.1% with DU-145 prostate; 6.76% (active) in the assay with K-562 leukemia; 89.3% in the assay with MALME-3M melanoma; 42.4% in the assay with MDA-MB-231 breast; 70.4% in the assay with RXF 393 renal; 31.9% with SF-268 CNS. For the same molecule, the growth in the assay on SF-295 CNS was 35.8%; with SF-539 CNS, 6.71% (active); with UACC-257 melanoma, 86.2%; in the assay on M14 melanoma, 24.1%; with HCT-15 colon, 8.47% (active); in the assay on HT29 colon, 10.9%. Moreover, the growth in the assay with SNB-75 CNS was 56.8%; with SNB-19 CNS, 58.3%; in the assay on U251 CNS, 23.2%; with PC-3 prostate, 12.2%; in the assay on SK-MEL-5 melanoma it was -3.36% (active); in the assay on UACC-62 melanoma, 37.3%. For the same molecule, the growth in the assay on LOX IMVI melanoma was 22.8%; in the assay on SK-MEL-28 melanoma, 72%.
As for `COc1ccc(Oc2nc(Nc3ccc(N4CCOCC4)cc3)ncc2NC(=O)Nc2cc(OC)cc(OC)c2)cc1`, the growth in the assay with DU-145 prostate was 12.8%; with K-562 leukemia, 19.9%; in the assay with MALME-3M melanoma, 7.76% (active); in the assay on MDA-MB-231 breast, 1.79% (active); in the assay with RXF 393 renal, -29.2% (active); with SF-268 CNS, 34.3%. For the same molecule, the growth in the assay with SF-295 CNS was 34.4%; in the assay on SF-539 CNS, -32.5% (active); in the assay with UACC-257 melanoma, 35.9%; in the assay with M14 melanoma it was 21.4%; with HCT-15 colon, 82.9%; in the assay with HT29 colon, -32.8% (active). For the same molecule, the growth is 53.3% in the assay on SNB-75 CNS; 28.3% with SNB-19 CNS; -35.8% (active) with U251 CNS; 11.6% in the assay on PC-3 prostate; -32.8% (active) in the assay on SK-MEL-5 melanoma; -8.63% (active) with UACC-62 melanoma. For the same molecule, the growth with LOX IMVI melanoma is 24.1%; with SK-MEL-28 melanoma it was 5.33% (active).
`CCOc1c(OC)cc2c(c1O)C(=O)N[C@@H]1[C@@H](O)[C@@H](O)[C@H](O)C[C@@H]21`: the growth was 109% in the assay on DU-145 prostate; 91.2% in the assay with K-562 leukemia; 102% in the assay with MALME-3M melanoma; 106% in the assay on MDA-MB-231 breast; 109% in the assay with RXF 393 renal; 102% in the assay with SF-268 CNS. Besides, the growth with SF-295 CNS was 102%; with SF-539 CNS, 97.7%; with UACC-257 melanoma, 100%; with M14 melanoma it was 105%; with HCT-15 colon, 102%; in the assay on HT29 colon, 100%. For the same molecule, the growth in the assay with SNB-75 CNS is 93.5%; in the assay on SNB-19 CNS it was 99%; with U251 CNS it was 96.7%; in the assay on PC-3 prostate it was 100%; in the assay with SK-MEL-5 melanoma it was 101%; with UACC-62 melanoma, 93.1%. Moreover, the growth in the assay with LOX IMVI melanoma is 98.1%; with SK-MEL-28 melanoma, 105%.
With `O=S(=O)(NCCNc1nccc(-c2c(-c3ccc(F)c(O)c3)nc3sccn23)n1)c1ccc(F)cc1`, the growth in the assay on DU-145 prostate is 34.4%; in the assay on K-562 leukemia, 14.7%; in the assay with MALME-3M melanoma, 5.92% (active); with MDA-MB-231 breast, 25.5%; in the assay with RXF 393 renal it was -4.56% (active); in the assay on SF-268 CNS, 37.3%. The growth in the assay on SF-295 CNS was 53.4%; in the assay with SF-539 CNS, 44.3%; with UACC-257 melanoma, 32.1%; in the assay on M14 melanoma, 15.5%; in the assay with HCT-15 colon it was 29.9%; in the assay on HT29 colon it was 16.7%. Further, the growth was 64.1% in the assay on SNB-75 CNS; 59.1% in the assay on SNB-19 CNS; 45.5% with U251 CNS; -41.5% (active) in the assay with SK-MEL-5 melanoma; 4.93% (active) in the assay on UACC-62 melanoma; 16.6% in the assay with LOX IMVI melanoma.
As for `COc1cccc(CNc2c3ccccc3nc3ccccc23)c1`, the growth is 53.3% with DU-145 prostate; 6.57% (active) in the assay with K-562 leukemia; 44% with MALME-3M melanoma; 49.9% in the assay on MDA-MB-231 breast; 13.8% with RXF 393 renal; 71.2% with SF-268 CNS. Moreover, the growth was 36% in the assay with SF-295 CNS; 19.4% in the assay with SF-539 CNS; 55% with UACC-257 melanoma; 35.2% with M14 melanoma; 24.4% in the assay on HCT-15 colon; 18.7% in the assay with HT29 colon. The growth in the assay with SNB-75 CNS was 56.9%; in the assay on SNB-19 CNS, 36%; with U251 CNS, 38.7%; in the assay on PC-3 prostate, 38.9%; in the assay with SK-MEL-5 melanoma, 57.6%; with UACC-62 melanoma, 63.5%. Further, the growth is 19.8% in the assay on LOX IMVI melanoma and 81.2% with SK-MEL-28 melanoma.
As to `CO[C@H](C(=O)[C@@H](O)[C@@H](C)O)[C@@H]1Cc2cc3cc(O[C@H]4C[C@@H](O[C@H]5C[C@@H](O)[C@H](O)C(C)O5)[C@H](O)C(C)(O)O4)cc(O)c3c(O)c2C(=O)[C@H]1O[C@H]1C[C@@H](O[C@H]2C[C@@H](O[C@H]3C[C@@H](OC)[C@H](O)C(C)O3)[C@@H](O)C(C)O2)[C@H](O)C(C)O1` (stereo partly drawn), the growth in the assay with DU-145 prostate was 17.5%; with K-562 leukemia, 29.9%; in the assay with MALME-3M melanoma, -11.4% (active); with MDA-MB-231 breast it was 25.1%; in the assay on RXF 393 renal it was -35.1% (active); in the assay on SF-268 CNS, 34.8%. Moreover, the growth in the assay on SF-295 CNS was 14.4%; with SF-539 CNS, 9.92% (active); in the assay with UACC-257 melanoma, -16% (active); in the assay on M14 melanoma, 34.2%; with HCT-15 colon, 92.8%; in the assay on HT29 colon, 11.3%. The growth in the assay with SNB-75 CNS is 24.5%; in the assay on SNB-19 CNS, 24.4%; with U251 CNS it was 6.61% (active); in the assay on PC-3 prostate, 26.3%; in the assay on SK-MEL-5 melanoma it was -56.8% (active); with UACC-62 melanoma, -39.5% (active). For the same molecule, the growth is 2.79% (active) in the assay on LOX IMVI melanoma and 3.39% (active) in the assay on SK-MEL-28 melanoma.
